Common to all, as to format: functional
The test system of test [1] is Plasmodium falciparum. Briefly: GSK_TCMDC: Inhibition of Plasmodium falciparum 3D7 in whole red blood cells, using parasite LDH activity as an index of growth. Test compounds present at 2uM.
For test [2], the system named is Plasmodium falciparum. The test can be described thus: GSK_TCMDC: Inhibition of Plasmodium falciparum Dd2 in whole red blood cells, using parasite LDH activity as an index of growth. Test compounds present at 2uM.
Test [3] deals with HepG2. The test can be described thus: GSK_TCMDC: Percent inhibition of human HepG2 cell line. Test compounds present at 10uM.

For eleven compounds, Inhibition results are on record in ChEMBL document CHEMBL1157539, “Thousands of chemical starting points for antimalarial lead identification” (Nature, 2010).

As a reminder, the Inhibition is the drop in the measured response relative to a control, in per cent. The low end stands for a weak effect, the high end for a strong effect.

Turning to `COc1cc(SC)ccc1C(=O)N1CC(C)CC(C)C1` (stereo not drawn), the Inhibition is 98% in test [1], 66% in test [2] and 5% in test [3].

With `O=C1SC(S)=NC1=CNCCCCCCO`, the Inhibition in test [1] was 91%; in test [2] it was 1%; in test [3], 7%.

Regarding `COc1ccccc1CC1CCCN(C2CCC(NC(=O)c3cc4ccccc4[nH]3)CC2)C1` (stereo not drawn), the figures for the Inhibition in test [1], in test [2] and in test [3] were 98%, 21% and 23%, respectively.

On to `CC(C)c1ncc(-c2ccncc2)c(C2CCC(CNC(=O)c3ccncc3)CC2)n1` (stereo not drawn), for which the Inhibition in test [1] came out at 85%; in test [2], 49%; in test [3], 0%.

Consider `O=C(Nc1ccc(OC2CCN(Cc3ccc(F)cc3)C2)c(Cl)c1)c1ccsc1.O=C(O)C(F)(F)F` (stereo not drawn), for which the Inhibition in test [1] was 98%; in test [2] it was 95%; in test [3], 26%.

Regarding `COc1ccc(Nc2nccc(N3CCC(NS(=O)(=O)c4ccc(NC(C)=O)cc4)C3)n2)cc1` (stereo not drawn), the Inhibition in test [1] was 100%; in test [2], 16%; in test [3], 3%.

Take `CCN1CCN(Cc2ccc(NC(=O)c3cc4ccc5cccnc5c4[nH]3)cc2)CC1`: the Inhibition was determined as 100% in test [1], 97% in test [2] and 0% in test [3].

Regarding `COc1cc(C)nc2ccc(NC(=O)Nc3ccccc3[N+](=O)[O-])cc12`, the values for the Inhibition in test [1], in test [2] and in test [3] were 100%, 58% and 6%, respectively.

In the case of `CC(C)CNCc1ccc(-c2cccc(CN(CCCN3CCN(C)CC3)C(=O)/C=C/c3ccccc3)c2)cc1.O=C(O)C(F)(F)F`, the Inhibition in test [1] is on record as 95%; in test [2], 93%; in test [3] it was 43%.

Turning to `O=C(C=Cc1ccc(Cl)c(Cl)c1)NCCCCCN1CCC(CCNC(=O)c2cccc3ccccc23)CC1`, the Inhibition came out at 85% in test [1], 0% in test [2] and 17% in test [3].

`CCc1ccc(CN2CCC(CNC(=O)c3cc(-c4cccc(C(F)(F)F)c4)cs3)C2)cc1.O=C(O)C(F)(F)F` (stereo not drawn): the results for the Inhibition in test [1], in test [2] and in test [3] were 97%, 48% and 45%, respectively.
